# WT yeast gro inh – growth inhibition of WT strain, primary screen, mitochondrial fusion inhibitor project, WT and mutant strains, chemical genetic; actives 2.1% (n = 190,000); AID 1362, 2008; inhibition, % at 10 µM; mitochondrial fusion phenotypic screen; in the data active means inhibition above about 58%; tested in S. cerevisiae
# L major viab – Leishmania major promastigote growth inhibition, primary screen; Leishmania major promastigotes, resazurin fluorescence viability; inhibition, % at 10 µM; actives 9% (n = 200,000); in the data active means inhibition above about 50%;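 further: promastigotes grown with compound for 44 hours at 28 °C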
# ROMK primary – ROMK potassium channel modulators, primary screen, cell-based, thallium flux, MLSMR library | Tet-inducible ROMK, thallium flux fluorescence; actives lie on both sides | B-score at 10 µM | ATP-sensitive inward rectifier potassium channel 1 (Homo sapiens), P48048 | actives 2% (n = 130,000);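 active means signal ratio slope over the read window, or its plate-corrected B-score, at least 3 SD from the plate mean, either direction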;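 further: B-score of the F/F0 ratio slope over 7 to 12 s after thallium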
# Target sequence (P48048 whole entry, looked up): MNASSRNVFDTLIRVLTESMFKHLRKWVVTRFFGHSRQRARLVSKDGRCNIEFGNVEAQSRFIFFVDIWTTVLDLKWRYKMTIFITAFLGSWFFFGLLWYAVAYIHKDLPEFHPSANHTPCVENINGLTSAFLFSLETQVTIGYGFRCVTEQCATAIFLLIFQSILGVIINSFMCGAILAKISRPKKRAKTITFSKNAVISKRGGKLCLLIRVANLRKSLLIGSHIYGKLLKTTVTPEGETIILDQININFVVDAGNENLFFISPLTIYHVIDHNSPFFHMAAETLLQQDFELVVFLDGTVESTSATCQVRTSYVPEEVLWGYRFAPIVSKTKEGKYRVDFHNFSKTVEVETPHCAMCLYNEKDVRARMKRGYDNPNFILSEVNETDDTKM
# Cl transport mod – KCC2 cotransporter modulators, thallium flux, primary screen, cell-based, HEK293 KCC2, FluoZin-2 fluorescence, MLSMR | Solute carrier family 12 member 5 (Homo sapiens), Q9H2X9 | KCC2 cells, thallium flux FluoZin-2 fluorescence | B-score of Tl+ flux slope (higher = more flux/activation; lower = inhibition) at 10 µM | actives 2.2% (n = 190,000) | AID 1456, 2008;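 active means thallium flux slope and its plate-corrected score both differing from the plate sample mean at a set confidence after two filtering rounds, in either direction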;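 further: slope of fluorescence scaled to starting intensity during 10 to 20 s after thallium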
# m-calpain inh – inhibitors of pig calpain II, primary screen, biochemical, fluorogenic peptide substrate, 1536-well; purified calpain II, 30 min; inhibition, % at 16 µM; actives 0.37% (n = 220,000);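 active means inhibition above about 50%, limit read from the data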
# KCC2 sec1 – KCC2 modulators in sodium-free buffer, confirmation, cell-based, HEK293 KCC2, thallium flux, secondary assay | actives 15% (n = 3,700) | shares compounds with Cl transport mod | normalised thallium flux (F/F0 slope) at 10 µM | FluoZin2 fluorescence; stronger effect = higher value;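 active means thallium flux slope above the same plate's solvent-only control mean plus 3 SD; inconclusive means the two replicate wells disagree; inactive means no significant difference from solvent-only control wells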
# KCC2 bumet counter – thallium flux persisting under bumetanide in KCC2 cells, confirmation, counter-screen for KCC2 modulator project, cell-based, HEK293 KCC2, FluoZin2, secondary assay 3. shares compounds with Cl transport mod. HEK293-KCC2 + bumetanide/ouabain; stronger effect = higher value. normalized thallium flux at 10 µM. actives 49% (n = 3,700). AID 1714, 2009;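 active means thallium entry rate above the same plate's blocked-transporter control wells by more than 3 SD; inconclusive means the two repeat wells disagree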;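 further: raw slope of fluorescence over initial fluorescence between 10 and 20 s after thallium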
# KCC2 sec2 – KCC2 modulators without ouabain present, confirmation, cell-based, HEK293 KCC2, thallium flux, FluoZin2, secondary assay 2; shares compounds with Cl transport mod; thallium flux FluoZin2 fluorescence; actives lie on both sides; F/F0 rise rate, 10–20 s post-thallium; normalized thallium flux at 10 µM; actives 23% (n = 3,700);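 active means thallium flux slope more than 3 SD above or below the plate's solvent-only control mean, mostly below; inconclusive means the two repeat wells disagreed; inactive means no significant shift from solvent-only controls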;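 further: raw slope with 0.1% DMSO as baseline and bumetanide as block control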
# HEK counter1 – thallium flux modulation in parental HEK cells, confirmation, counter-screen for KCC2 modulator project, cell-based, counterscreen 1 | shares compounds with Cl transport mod | thallium flux rate (normalised fluorescence) at 10 µM | actives 46% (n = 3,700) | HEK293 parental cells, thallium flux FluoZin2, ouabain; baseline-ratio fluorescence slope, 10–20 s after thallium;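 active means thallium flux rate significantly above the same plate's solvent-only control wells, beyond their mean plus 3 SD; inconclusive means the two replicate wells gave conflicting results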
# KCC2 retest ouab – KCC2 inhibitors and activators, ouabain retest, confirmation, HEK-KCC2 cells. shares compounds with Cl transport mod. HEK293-KCC2, thallium flux FluoZin2 fluorescence; bidirectional: low = inhibitor, high = activator. raw Tl+ flux slope (below DMSO = inhibition, above = activation) at 10 µM. actives 48% (n = 3,700);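 active means thallium flux slope beyond 3 SD from same-plate DMSO control mean in most replicates, usually higher, sometimes lower; inconclusive means repeat tests gave conflicting results; inactive means no significant difference from controls in most replicates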;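 further: slope of initial-normalized fluorescence between seconds 10 and 20 after thallium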
# HEK counter2 – native HEK Tl+ uptake effects, second counter-screen – HEK cells, counterscreen 2, counter-screen for KCC2 modulator project, confirmation; shares compounds with Cl transport mod; HEK293 parental, thallium flux FluoZin-2 fluorescence slope; thallium flux slope at 10 µM; actives 33% (n = 3,700); AID 1718, 2009;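 active means thallium flux slope above the same plate's solvent-control mean plus 3 SD in both duplicate wells; inconclusive means duplicate wells that disagreed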;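 further: run without ouabain in cells lacking the KCC2 cotransporter; slope of fluorescence scaled to its starting value between 10 and 20 s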
# Numbers without * were called inactive; i = inactive; ? = inconclusive; . = not tested or not shown. This is a sample that favours compounds with a hit; in the whole collection about 12% have one here.
SMILES,WT yeast gro inh,L major viab,ROMK primary,Cl transport mod,m-calpain inh,KCC2 sec1,KCC2 bumet counter,KCC2 sec2,HEK counter1,KCC2 retest ouab,HEK counter2
COC(=O)c1sc2ccccc2c1NC(=O)c1ccc(S(=O)(=O)N2CC(C)CC(C)C2)cc1 (configuration not stated),-1,-2,-0.32,0.33,-96,.,.,.,.,.,.
CCN(CC)C(=S)SCC(=O)Nc1ncc2c(n1)CCCC2=O,.,.,.,-0.95,-16,.,.,.,.,.,.
S=c1nc(-c2ccccc2)oc2c1CCCC2,12,-9,.,5.3*,15,0.0084,0.045*,0.032,0.012*,?,0.013*
CN(C)C(=S)Nc1nc2ccccc2s1,74*,16,-1.4,69*,18,0.017*,0.089*,0.034,0.032*,0.059*,0.017*
CC(OC(=O)C1=COCCO1)C(=O)Nc1ccc(Oc2ccccc2)cc1 (configuration not stated),-9,10,-0.89,0.8,13,.,.,.,.,.,.
O=C(NNC1=NCCCCC1)Nc1cccc(Cl)c1,14,0,-0.1,0.12,22,.,.,.,.,.,.
c1ccc(Cn2nnc3c(N4CCN(Cc5ccc6c(c5)OCO6)CC4)ncnc32)cc1,48,-15,.,0.59,10,.,.,.,.,.,.
CCC(=O)N1CCN(c2cc(C)ccc2C)CC1,-4,-3,0.69,.,-16,.,.,.,.,.,.
Cc1ccc(Cn2c(=S)[nH]c3ccc(N4CCOCC4)cc3c2=O)o1,0,-10,.,14*,i,0.011,0.0098*,0.036,?,0.024,0.012
CCN(CC(=O)NCc1ccc(Cl)cc1)CC(=O)Nc1ccc(C(N)=O)cc1,-5,-3,1.2,0.37,-16,.,.,.,.,.,.
COc1ccc(C)cc1NC(=S)NNC(=O)c1c(Br)cnn1C,4,-10,1.1,-1.5,-11,.,.,.,.,.,.
O=C(Cc1ccccc1)NC(Nc1ccccc1)C(Cl)(Cl)Cl (configuration not stated),8,19,0.095,-0.54,11,.,.,.,.,.,.
Fc1ccc(NC(=S)Nc2ccc(F)c(Cl)c2)cc1Cl,-9,97*,-1.5,-4.3*,26,0.006,0.0035,?,0.0059*,0.013*,?
Cc1nnc(NC(=O)c2ccc3ccccc3n2)s1,9,17,0.28,3.3,8,.,.,.,.,.,.
CCCC(=O)Nc1cccc(-c2nc3cc(C)c(C)cc3o2)c1,3,0,0.053,.,-88,0.0056,0.0047,0.031,0.0074,0.019,0.011
CCOC(=O)C1=C(N)OC2=C(C(=O)CCC2)C1c1ccc(C)s1 (configuration not stated),5,7,.,-0.71,2,.,.,.,.,.,.
O=C(Nc1cccc(C(F)(F)F)c1)Oc1ccc(Cl)c2cccnc12,.,.,.,14*,15,0.016,0.022*,0.031,0.014*,0.021*,0.016*
Cc1ccc(C2=NNC(c3cccc(F)c3)S2)cc1 (configuration not stated),6,1,0.99,10*,-34,0.0062,?,0.03,0.0085,0.02,?
Cn1cccc1C(=O)OCC(=O)NC1CCS(=O)(=O)C1 (configuration not stated),-12,-6,-0.54,-0.63,-33,.,.,.,.,.,.
CSc1ccccc1NC(=O)c1cnccn1,-9,-4,.,3.4*,-53,0.0072,0.0048,0.033,0.0071,0.02,0.0099
CN1C(=O)C(CC(=O)O)S/C1=N\N=C\c1ccc(O)cc1O (configuration not stated),.,.,.,-0.036,22,.,.,.,.,.,.
CC(C)Cn1nnc2c(=O)oc3ccccc3c21,7,-2,.,.,-12,0.0088,0.0049,0.027*,0.0052*,0.012*,0.0084*
COc1ccc(N2C(=O)C3CCCN3C2c2ccc(C)o2)cc1 (configuration not stated),-11,-8,0.074,-0.018,-4,.,.,.,.,.,.
CN(Cc1ccccc1)c1nc(N)c([N+](=O)[O-])c(Nc2cccc(F)c2)n1,36,11,0.77,0.16,13,.,.,.,.,.,.
Cc1cc(C)n(-c2nc3sc4c(c3c(=O)[nH]2)CCCC4)n1,73*,99*,2.1,42*,8,0.0083,0.1*,0.098*,0.1*,0.089*,0.069*
SMILES,WT yeast gro inh,L major viab,ROMK primary,Cl transport mod,m-calpain inh,KCC2 sec1,KCC2 bumet counter,KCC2 sec2,HEK counter1,KCC2 retest ouab,HEK counter2
COc1ccc(OC)c(/C(O)=C/C(=O)C(=O)Nc2cc(C)ccc2OC)c1,0,93*,1.1,4*,-109,0.0058,0.022*,0.036,0.016*,0.027*,0.018*
CCCCn1nnnc1NCc1cc(OC)c(OC)cc1OC,-7,-4,.,4.9*,28,0.0092,0.0061,0.031,0.007,0.019,0.01
COC(=O)c1ccc(OCC(O)CN2CCC(C)CC2)cc1 (configuration not stated),-12,-1,.,0.32,-42,.,.,.,.,.,.
CCn1c(SCC(=O)Nc2ccc(Cl)cc2)nc2nc3c(cc2c1=O)CCCC3,36,-3,.,4.8*,31,?,0.015*,0.033,0.013*,?,0.013*
O=C(CN1CCC(NC(=O)c2cccc(F)c2)CC1)NCc1ccccc1F,-1,2,-0.63,.,16,0.0089,0.0068,0.031,0.0073,0.033,0.01
COC(=O)[C@H](C)NC(=O)Nc1cccc(Br)c1,.,.,1.2,0.74,7,.,.,.,.,.,.
NC(=O)N1CC(O)CC1C(=O)Nc1ccc(Cl)c(Cl)c1 (configuration not stated),14,-4,-0.0052,1.3,16,0.0056,0.0044,0.032,0.0085,0.02,0.011
